Data from PubChem BioAssay (NCI).
This is part of a sample that, as a whole, favours compounds with a hit. Of some 79,000 tested, about 15% had one in any assay. Active and inactive are the calls of the source. Rule as the data show it: active = growth inhibition above about 70%; inactive = the rest.

Legend:
[1] = NCI Yeast Anticancer Drug Screen. Data for the rad50 strain (AID 155);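 also: 0% = growth of vehicle-only cultures of the same strain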; settings: S. cerevisiae rad50 strain growth inhibition, stronger effect = higher value
In short: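 Vehicle-treated cultures provide the reference for the growth inhibition reported for compound-exposed, repair-deficient yeast.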

[2] = NCI Yeast Anticancer Drug Screen. Data for the mec2-1 strain (AID 157); settings: S. cerevisiae mec2-1 strain, stronger effect = higher value
In short: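 Mutant yeast (mec2-1) grown with compound; growth inhibition relative to vehicle control reported.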

[3] = NCI Yeast Anticancer Drug Screen. Data for the sgs1 mgt1 strain (AID 161);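 also: 0% = growth of cultures given vehicle only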; settings: S. cerevisiae sgs1 mgt1 strain, stronger effect = higher value
In short: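 Growth of a repair-deficient yeast mutant was monitored after compound treatment and expressed as inhibition relative to vehicle-treated cultures.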

[4] = NCI Yeast Anticancer Drug Screen. Data for the cln2 rad14 strain (AID 165);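 also: 0% = growth equal to vehicle treated cultures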; settings: S. cerevisiae cln2 rad14 strain, stronger effect = higher value
In short: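 Readout is yeast growth inhibition versus vehicle-treated controls, using a strain with cln2 and rad14 alterations exposed to compound.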

[5] = NCI Yeast Anticancer Drug Screen. Data for the bub3 strain (AID 167); settings: S. cerevisiae bub3 mutant strain, stronger effect = higher value
In short: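 Mutant yeast screening strain plus compound; vehicle-treated cultures serve as the 0% inhibition reference.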

[6] = NCI Yeast Anticancer Drug Screen. Data for the mlh1 rad18 strain (AID 175); settings: S. cerevisiae mlh1 rad18 strain growth inhibition, stronger effect = higher value
In short: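 Genetically defined yeast (DNA repair-deficient) exposed to compounds; growth inhibition determined relative to vehicle.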

[7] = at 5.0 µM (retest, dose inferred, filed as 0.5)
[8] = at 50.0 µM (retest, dose inferred, filed as 5.0)

Measured: growth inhibition

O=C1c2c(F)c(F)c(F)c(F)c2SC2=NCCN12
active: [1]; [8] 99% | [1]; at 50.0 µM 78.4% | [2]; [8] 98% | [2]; at 50.0 µM 80.4% | [3]; [8] 97% | [3]; at 50.0 µM 76.5% | [4]; [8] 98% | [4]; at 50.0 µM 76.8% | [5]; [8] 99% | [5]; at 50.0 µM 83.2% | [6]; [8] 98% | [6]; at 50.0 µM 78.7%
inactive: [1]; [7] 2% | [2]; [7] -4% | [3]; [7] -10% | [4]; [7] -23% | [5]; [7] -31% | [6]; [7] 11%

OC1(c2ccc(Br)cc2)C2CCCCC2C2CCCCC21 (configuration not stated)
inactive: [1]; [7] 36% | [2]; [7] 7% | [3]; [7] 18% | [4]; [7] -4% | [5]; [7] 7% | [6]; [7] 10%
active: [1]; [8] 92% | [1]; at 50.0 µM 98% | [2]; [8] 95% | [2]; at 50.0 µM 98.5% | [3]; [8] 95% | [3]; at 50.0 µM 98.3% | [4]; [8] 92% | [4]; at 50.0 µM 97.7% | [5]; [8] 93% | [5]; at 50.0 µM 98.4% | [6]; [8] 95% | [6]; at 50.0 µM 98.2%

C=CCc1ccc(OC(=O)CCl)c(OC)c1
inactive: [1]; [7] 1% | [1]; [8] 23% | [1]; at 50.0 µM 64.8% | [2]; [7] 1% | [2]; [8] 9% | [2]; at 50.0 µM 27.8% | [3]; [7] -1% | [3]; [8] 5% | [3]; at 50.0 µM 12.6% | [4]; [7] 2% | [4]; [8] 8% | [4]; at 50.0 µM 28.8% | [5]; [7] -2% | [5]; [8] 3% | [5]; at 50.0 µM 18.6% | [6]; [7] 0% | [6]; [8] 26%
active: [6]; at 50.0 µM 81.7%

CC(C)(C)c1cc(C(O)(C(F)(F)F)C(F)(F)F)c(Cl)c(C(O)(C(F)(F)F)C(F)(F)F)c1
inactive: [1]; [7] 10% | [2]; [7] 13% | [3]; [7] 11% | [4]; [7] 24% | [5]; [7] 14% | [6]; [7] 8%
active: [1]; [8] 99% | [1]; at 50.0 µM 99.5% | [2]; [8] 98% | [2]; at 50.0 µM 99.7% | [3]; [8] 99% | [3]; at 50.0 µM 99.7% | [4]; [8] 99% | [4]; at 50.0 µM 99% | [5]; [8] 99% | [5]; at 50.0 µM 99.8% | [6]; [8] 99% | [6]; at 50.0 µM 99.5%

COC(O)C12OC3CO[Si](C(C)C)(C(C)C)O[Si](C(C)C)(C(C)C)OC3C1Oc1nc(=O)ccn12 (configuration not stated)
active: [1]; [8] 98% | [1]; at 50.0 µM 88.7% | [2]; [8] 99% | [2]; at 50.0 µM 91.7% | [3]; [8] 98% | [3]; at 50.0 µM 86.5% | [4]; [8] 97% | [4]; at 50.0 µM 86.7% | [5]; [8] 98% | [5]; at 50.0 µM 87.5% | [6]; [8] 98%
inactive: [1]; [7] 10% | [2]; [7] 13% | [3]; [7] -25% | [4]; [7] 1% | [5]; [7] -4% | [6]; [7] 15% | [6]; at 50.0 µM -69.8%

Cc1cc(S(=O)(=O)Nc2n[nH]c(-c3ccccn3)n2)c(S)cc1Cl
inactive: [1]; [7] -10% | [2]; [7] 27% | [2]; at 50.0 µM 53.8% | [3]; [7] 18% | [3]; at 50.0 µM 55% | [4]; [7] -4% | [4]; at 50.0 µM 49% | [5]; [7] -29% | [5]; at 50.0 µM 69.3% | [6]; [7] 0% | [6]; at 50.0 µM 56%
active: [1]; [8] 92% | [1]; at 50.0 µM 73.8% | [2]; [8] 84% | [3]; [8] 88% | [4]; [8] 85% | [5]; [8] 93% | [6]; [8] 88%

COC(=O)c1cccc2c1C(=O)c1ccccc1-2
inactive: [1]; [7] -7% | [1]; [8] 37% | [1]; at 50.0 µM 22.7% | [2]; [7] -37% | [2]; [8] -14% | [2]; at 50.0 µM -9.6% | [3]; [7] -8% | [3]; [8] -11% | [3]; at 50.0 µM -5.9% | [4]; [7] -3% | [4]; [8] -19% | [5]; [7] -23% | [5]; [8] -54% | [5]; at 50.0 µM -10.7% | [6]; [7] -2% | [6]; [8] -6% | [6]; at 50.0 µM 1.55%
active: [4]; at 50.0 µM 71.2%

CC(C)CN(CC(C)C)CN1C(=O)/C(=C/c2ccc([N+](=O)[O-])cc2)SC1=S
active: [6]; at 50.0 µM 71.2%
inactive: [1]; [7] 16% | [1]; [8] 53% | [1]; at 50.0 µM 63.2% | [2]; [7] 8% | [2]; [8] 61% | [2]; at 50.0 µM 40.3% | [3]; [7] 11% | [3]; [8] 59% | [3]; at 50.0 µM 67.7% | [4]; [7] 37% | [4]; [8] 44% | [4]; at 50.0 µM 46.9% | [5]; [7] 4% | [5]; [8] 37% | [5]; at 50.0 µM 41.2% | [6]; [7] 26% | [6]; [8] 66%

O=[N+]([O-])c1ccc(/C=C/[n+]2ccc3ccccc3c2)o1
active: [1]; [8] 93% | [1]; at 50.0 µM 98.8% | [2]; [8] 91% | [2]; at 50.0 µM 98.8% | [3]; [8] 98% | [3]; at 50.0 µM 98.9% | [4]; [8] 95% | [4]; at 50.0 µM 96.2% | [5]; [8] 97% | [5]; at 50.0 µM 99.2% | [6]; [8] 97% | [6]; at 50.0 µM 99%
inactive: [1]; [7] 29% | [2]; [7] 24% | [3]; [7] 40% | [4]; [7] -6% | [5]; [7] 10% | [6]; [7] 52%
